For assay [1], the target named is Androgen receptor (Homo sapiens) (UniProt P10275). Briefly: ATG_AR_TRANS: Attagene TRANS-FACTORIAL HepG2 Assay for human Androgen Receptor (AR) (AID 2282973). To be noted: HepG2 Attagene TRANS-FACTORIAL AR reporter transcription. The method, boiled down: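 Transfected HepG2, 24 h treatment, chimeric NR-Gal4 driving GAL4-UAS reporters. mRNA induction by RT-PCR/capillary electrophoresis fluorescence; DMSO as negative control and baseline.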

Assay [2] concerns the target Cytochrome P450 2C18 (Homo sapiens) (UniProt P33260). Kind of assay: NVS_ADME_hCYP2C18: NovaScreen (NVS) CYP450-related Enzyme Activity (ADME) Assay for human CYP2C18 (AID 2283103; active means hit-call score of the fitted dose curve at least 0.9, where 1 is the maximum; inactive means score below 0.9). The method, boiled down: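 Cell-free recombinant human CYP2C18 with fluorogenic substrate; fluorescence intensity read 0.5 h after dosing. Single-point screen at 10 uM in duplicate, then concentration-response up to 20 uM; loss of signal fitted against acetonitrile baseline.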

Assay [3] addresses rat CYP1A2, Cyp1a2 (gene 24297) (UniProt P04799). Kind of assay: NVS_ADME_rCYP1A2: NovaScreen (NVS) CYP450-related Enzyme Activity (ADME) Assay for rat CYP1A2 (AID 2283115). The method, boiled down: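 Cell-free recombinant rat enzyme with fluorogenic substrate, read by fluorescence intensity 1 hour after dosing. Loss of signal versus acetonitrile negative control; primary screen at 10 uM in duplicate, actives followed in concentration series.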

Assay [4] deals with rat CYP2C12, Cyp2c12 (gene 25011) (UniProt P11510). Briefly: NVS_ADME_rCYP2C12: NovaScreen (NVS) CYP450-related Enzyme Activity (ADME) Assay for rat CYP2C12 (AID 2283119). The method in brief: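 Cell-free recombinant rat CYP2C12 activity read by fluorescence 0.5 h after dosing; loss of signal versus acetonitrile control. Primary screen in duplicate at 10 uM; actives then run in concentration-response format.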

Assay [5] has as its target rat CYP2D1, Cyp2d1 (gene 266684) (UniProt P10633). Kind of assay: NVS_ADME_rCYP2D1: NovaScreen (NVS) CYP450-related Enzyme Activity (ADME) Assay for rat CYP2D1 (AID 2283122). The method in brief:
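Cell-free fluorescence enzyme-activity assay on extracted rat CYP2D1 protein, read 0.75 h after dosing. Primary screen in duplicate at 10 uM; qualifying chemicals then run in concentration-response to 20 uM max, loss-of-signal versus acetonitrile baseline.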

Assay [6] has as its target human Acetylcholinesterase (AChE), ACHE (gene 43) (UniProt P22303). Briefly: NVS_ENZ_hAChE: NovaScreen (NVS) Enzymatic Assay for human Acetylcholinesterase (AChE) (AID 2283129). The method in brief: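 Cell-free colorimetric enzyme-activity assay; compounds read 0.33 hour after dosing, loss of signal vs DMSO baseline. Primary screen in duplicate at 25 uM single concentration, with active compounds retested in concentration series.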

A further assay has as its target Caspase-1 (Homo sapiens) (UniProt P29466). Briefly: NVS_ENZ_hCASP1: NovaScreen (NVS) Enzymatic Assay for human Caspase 1 (CASP1) (AID 2283132). The method, boiled down: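 Cell-free enzymatic assay with E. coli-expressed recombinant protein; fluorescence intensity read 1 hour after dosing. Single-concentration duplicate screen at 25 uM, then concentration-response up to 50 uM; activity fitted relative to DMSO, loss of signal meaning inhibition.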

Assay [7] concerns the target human Caspase 2 (CASP2), CASP2 (gene 835) (UniProt P42575). Briefly: NVS_ENZ_hCASP2: NovaScreen (NVS) Enzymatic Assay for human Caspase 2 (CASP2) (AID 2283135). The method in brief:
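E. coli-expressed enzyme in a cell-free protease assay, fluorescence read 1 h after dosing. Compounds at 25 uM in duplicate, with concentration-response up to 50 uM for hits; loss of signal against DMSO baseline.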

For assay [8], the target named is rat Acetylcholinesterase (AChE), Ache (gene 83817) (UniProt P37136). Kind of assay: NVS_ENZ_rAChE: NovaScreen (NVS) Enzymatic Assay for rat Acetylcholinesterase (AChE) (AID 2283233). The method in brief:
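Rat brain membrane acetylcholinesterase activity measured colorimetrically 0.33 h after compound addition, loss of signal relative to DMSO. Primary screen in duplicate at 25 uM; actives re-run as concentration-response with 50 uM top concentration.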

Assay [9] deals with rat Monoamine Oxidase, MAO-B, Peripheral (MAOBP), Maob (gene 25750) (UniProt P19643). Briefly: NVS_ENZ_rMAOBP: NovaScreen (NVS) Enzymatic Assay for rat Monoamine Oxidase, MAO-B, Peripheral (MAOBP) (AID 2283242).
Assay [10] concerns the target rat Neurotensin Receptor (NTS), Ntsr1 (gene 366274) (UniProt P20789). Briefly: NVS_GPCR_rNTS: NovaScreen (NVS) G Protein-Coupled Receptor Assay for rat Neurotensin Receptor (NTS) (AID 2283308). The method, boiled down:
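Rat forebrain membranes; radioligand binding with competitive displacement, read by filter-based scintillation counting 1 h after dosing. Primary screen in duplicate at 25 uM; actives (e.g., 30% inhibition) rerun in concentration-response up to 50 uM, loss-of-signal versus DMSO.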

The target of assay [11] is rat Oxytocin Receptor (OXT), Oxtr (gene 25342) (UniProt P70536). Kind of assay: NVS_GPCR_rOXT: NovaScreen (NVS) G Protein-Coupled Receptor Assay for rat Oxytocin Receptor (OXT) (AID 2283330). The method, boiled down:
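Radioligand displacement on rat uterine membranes, 1 h incubation, filter-based scintillation counting. Chemicals were screened in duplicate at 25 uM, and those passing threshold were retested in concentration-response up to 50 uM. Loss of binding was fitted versus DMSO.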

In assay [12] the target is Norway rat Vesicular Monoamine Transporter (VMAT2), neurotransmitter transporter, Slc18a2 (gene 25549) (UniProt Q01827). Briefly: NVS_TR_rVMAT2: NovaScreen (NVS) Transporter Assay for Norway rat Vesicular Monoamine Transporter (VMAT2), neurotransmitter transporter (AID 2283376).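 Further: actives lower the bound radioligand signal below the DMSO level.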 The method in brief:
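Rat forebrain tissue preparation used in a cell-free radioligand binding format; displacement read by filter-based scintillation counting 1 hour after dosing. Primary screen in duplicate at 25 uM, actives then run in concentration series; loss of signal versus DMSO baseline.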

Assay [13] addresses human Aurora Kinase A - serine/threonine-protein Kinase 6 (AurA), AURKA (gene 6790) (UniProt O14965). Briefly: NVS_ENZ_hAurA: NovaScreen (NVS) Enzymatic Assay for human Aurora Kinase A - serine/threonine-protein Kinase 6 (AurA) (AID 2283142). The method, boiled down:
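Cell-free enzymatic assay with human Aurora A, 1 hour after dosing. Fluorescent substrate turnover detected after electrophoretic mobility shift separation of substrate and product. Screened at 25 uM, actives retested in concentration-response up to 50 uM.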

The target in a further assay is PPP2CA (gene 5515) (UniProt P67775). Kind of assay: NVS_ENZ_hPPP2CA: NovaScreen (NVS) Enzymatic Assay for human Protein Phosphatase 2 Aatalytic subunit Alpha (PPP2CA) (AID 2283199). The method, boiled down: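 Recombinant human PPP2CA with fluorescent substrate; product separated from substrate by electrophoretic mobility shift, read 1.33 h after dosing. Duplicate single-point at 25 uM, then singleton concentration-response up to 50 uM; loss of signal versus DMSO.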

For assay [14], the target named is bovine Gamma-Aminobutyric Acid Type A Receptor BDZ, alpha 1 site (GABARa1), GABRA1 (gene 780973) (UniProt P08219). Kind of assay: NVS_LGIC_bGABARa1: NovaScreen (NVS) Ligand-Gated Ion Channel Assay for bovine Gamma-Aminobutyric Acid Type A Receptor BDZ, alpha 1 site (GABARa1) (AID 2283321). The method in brief:
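Radioligand competition binding on bovine cortical membranes, 0.75 h, filter-based scintillation counting. Primary single concentration 25 uM in duplicate; actives rerun in concentration-response to 50 uM max. Loss of signal fitted versus DMSO.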

Another assay relates to rat CYP2B1, gene 24300. Kind of assay: NVS_ADME_rCYP2B1: NovaScreen (NVS) CYP450-related Enzyme Activity (ADME) Assay for rat CYP2B1 (AID 2283117). The method in brief: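 Recombinant rat CYP2B1 with fluorogenic substrate, read at 0.75 h. Primary screen in duplicate at 10 uM; compounds meeting threshold (e.g., 30% inhibition) re-run in concentration-response up to 20 uM. Fitted against acetonitrile control.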

The target in assay [15] is rat Monoamine Oxidase, MAO-B, Central (MAOBC), Maob (gene 25750) (UniProt P19643). Kind of assay: NVS_ENZ_rMAOBC: NovaScreen (NVS) Enzymatic Assay for rat Monoamine Oxidase, MAO-B, Central (MAOBC) (AID 2283238). The method, boiled down:
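Rat brain tissue extract served as the cell-free MAO-B source; enzyme activity was read by scintillation counting 1.17 hours after compound addition. Loss of signal versus DMSO baseline was fitted; primary single-concentration screen at 25 uM, follow-up concentration-response up to 50 uM.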

Assay [16] addresses human AMP-activated Protein Kinase, alpha 1 (AMPKa1), PRKAA1 (gene 5562) (UniProt Q13131). Briefly: NVS_ENZ_hAMPKa1: NovaScreen (NVS) Enzymatic Assay for human AMP-activated Protein Kinase, alpha 1 (AMPKa1) (AID 2283130). The method, boiled down: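 Recombinant human AMPKα1 activity was measured cell-free by fluorescent substrate conversion with electrophoretic mobility-shift separation, 1 h after dosing. Duplicate single-point screening was at 25 uM; actives (≥30% inhibition) were retested in concentration-response up to 50 uM.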

Assay [17] concerns the target human Fibroblast Growth Factor Receptor 1 (FGFR1), FGFR1 (gene 2260) (UniProt P11362). Briefly: NVS_ENZ_hFGFR1: NovaScreen (NVS) Enzymatic Assay for human Fibroblast Growth Factor Receptor 1 (FGFR1) (AID 2283159). The method, boiled down:
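Cell-free recombinant kinase with fluorescent substrate, product separated by electrophoretic mobility shift; read 1 hour after dosing, loss of signal relative to DMSO. Initial screen in duplicate at 25 uM, actives followed in concentration series.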

For assay [18], the target named is rat Gamma-Aminobutyric Acid Type A Receptor BDZ, alpha 6 site (GABARa6), Gabra6 (gene 29708) (UniProt P30191). Kind of assay: NVS_LGIC_rGABARa6: NovaScreen (NVS) Ligand-Gated Ion Channel Assay for rat Gamma-Aminobutyric Acid Type A Receptor BDZ, alpha 6 site (GABARa6) (AID 2283339). The method in brief:
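Rat cerebellar membranes; radioligand binding, filtration and scintillation counting, read 1 h after dosing. Single-concentration duplicate screen at 25 uM, then concentration-response up to 50 uM for actives; loss of signal fitted versus DMSO baseline.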

This is an account of results in PubChem BioAssay (EPA / NIEHS).

Structures are written as SMILES. Several values for one entry are separate records, joined by “and”; a condition that tells them apart may be missing. Identical values can stand only once. Inconclusive results are not listed. Activity calls are given as the source filed them. How the source made its calls, unless noted: active means hit-call score of the fitted dose curve at least 0.9, where 1 is the maximum; inconclusive means response in the unintended direction; inactive means score below 0.9.

By AC50 is commonly meant the concentration giving half of the maximal activity seen.

Sequence of Androgen receptor (Homo sapiens) (P10275 whole entry, looked up, the tested form may be a part): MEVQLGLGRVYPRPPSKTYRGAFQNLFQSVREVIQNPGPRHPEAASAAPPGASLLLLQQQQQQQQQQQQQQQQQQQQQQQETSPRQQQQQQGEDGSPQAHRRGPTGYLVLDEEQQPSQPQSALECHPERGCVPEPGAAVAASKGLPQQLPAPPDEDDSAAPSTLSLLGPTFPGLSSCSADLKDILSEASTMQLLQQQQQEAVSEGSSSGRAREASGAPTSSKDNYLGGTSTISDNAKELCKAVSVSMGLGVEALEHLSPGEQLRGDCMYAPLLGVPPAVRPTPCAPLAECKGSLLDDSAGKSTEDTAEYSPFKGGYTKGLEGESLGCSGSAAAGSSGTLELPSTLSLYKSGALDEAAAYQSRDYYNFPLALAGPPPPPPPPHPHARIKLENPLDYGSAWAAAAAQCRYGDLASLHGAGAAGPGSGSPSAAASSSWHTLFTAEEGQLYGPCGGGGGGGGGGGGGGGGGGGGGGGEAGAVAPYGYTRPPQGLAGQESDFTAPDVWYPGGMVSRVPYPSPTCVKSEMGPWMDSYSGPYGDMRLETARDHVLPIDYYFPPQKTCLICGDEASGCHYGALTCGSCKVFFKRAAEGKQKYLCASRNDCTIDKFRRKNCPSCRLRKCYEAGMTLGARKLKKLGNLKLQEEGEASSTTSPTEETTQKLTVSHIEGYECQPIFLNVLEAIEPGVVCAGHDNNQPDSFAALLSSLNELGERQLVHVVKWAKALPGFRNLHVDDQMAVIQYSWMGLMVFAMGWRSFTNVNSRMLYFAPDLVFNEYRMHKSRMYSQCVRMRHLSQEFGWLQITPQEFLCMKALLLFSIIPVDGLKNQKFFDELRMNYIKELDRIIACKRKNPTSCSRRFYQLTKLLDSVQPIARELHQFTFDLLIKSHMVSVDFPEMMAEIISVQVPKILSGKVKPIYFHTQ
Sequence of rat CYP1A2, Cyp1a2 (gene 24297) (P04799 whole entry, looked up): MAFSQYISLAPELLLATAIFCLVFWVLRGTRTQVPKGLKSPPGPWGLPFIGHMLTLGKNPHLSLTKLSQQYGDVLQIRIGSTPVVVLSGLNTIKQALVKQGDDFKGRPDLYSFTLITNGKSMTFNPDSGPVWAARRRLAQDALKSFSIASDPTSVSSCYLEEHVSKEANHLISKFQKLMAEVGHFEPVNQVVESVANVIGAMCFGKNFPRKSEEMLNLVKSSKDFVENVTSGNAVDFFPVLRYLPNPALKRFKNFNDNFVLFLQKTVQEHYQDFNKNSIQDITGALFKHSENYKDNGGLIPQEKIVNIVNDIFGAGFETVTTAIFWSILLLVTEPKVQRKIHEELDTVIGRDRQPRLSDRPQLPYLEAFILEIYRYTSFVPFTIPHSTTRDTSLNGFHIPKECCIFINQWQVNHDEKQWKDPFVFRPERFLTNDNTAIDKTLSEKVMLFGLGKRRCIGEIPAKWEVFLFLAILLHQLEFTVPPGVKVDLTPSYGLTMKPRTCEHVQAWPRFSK
Sequence of Cytochrome P450 2C18 (Homo sapiens) (P33260 whole entry, looked up): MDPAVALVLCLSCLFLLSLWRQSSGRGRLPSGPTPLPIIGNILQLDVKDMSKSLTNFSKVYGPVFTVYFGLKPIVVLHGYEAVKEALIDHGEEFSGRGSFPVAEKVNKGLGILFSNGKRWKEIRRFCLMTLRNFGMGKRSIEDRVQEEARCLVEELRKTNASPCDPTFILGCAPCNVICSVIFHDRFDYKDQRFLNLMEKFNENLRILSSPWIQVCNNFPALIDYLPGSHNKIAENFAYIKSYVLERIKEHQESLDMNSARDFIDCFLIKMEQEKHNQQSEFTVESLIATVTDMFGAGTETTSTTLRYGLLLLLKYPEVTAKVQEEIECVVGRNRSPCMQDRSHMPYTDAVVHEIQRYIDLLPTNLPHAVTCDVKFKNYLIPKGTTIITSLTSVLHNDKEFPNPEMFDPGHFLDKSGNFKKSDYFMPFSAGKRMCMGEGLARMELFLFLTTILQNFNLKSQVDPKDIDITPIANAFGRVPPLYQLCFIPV
Sequence of rat Neurotensin Receptor (NTS), Ntsr1 (gene 366274) (P20789 whole entry, looked up): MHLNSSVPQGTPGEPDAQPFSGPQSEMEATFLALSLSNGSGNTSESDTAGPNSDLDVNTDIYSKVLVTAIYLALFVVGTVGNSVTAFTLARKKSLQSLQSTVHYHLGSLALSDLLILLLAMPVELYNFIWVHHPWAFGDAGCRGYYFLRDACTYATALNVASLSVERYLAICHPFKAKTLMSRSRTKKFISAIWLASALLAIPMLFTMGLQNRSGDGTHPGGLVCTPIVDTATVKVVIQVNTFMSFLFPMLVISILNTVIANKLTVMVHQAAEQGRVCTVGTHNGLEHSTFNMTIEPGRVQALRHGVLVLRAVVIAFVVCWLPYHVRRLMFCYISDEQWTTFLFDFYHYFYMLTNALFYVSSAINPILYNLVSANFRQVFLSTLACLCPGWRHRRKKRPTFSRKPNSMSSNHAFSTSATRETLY
Sequence of rat Oxytocin Receptor (OXT), Oxtr (gene 25342) (P70536 whole entry, looked up): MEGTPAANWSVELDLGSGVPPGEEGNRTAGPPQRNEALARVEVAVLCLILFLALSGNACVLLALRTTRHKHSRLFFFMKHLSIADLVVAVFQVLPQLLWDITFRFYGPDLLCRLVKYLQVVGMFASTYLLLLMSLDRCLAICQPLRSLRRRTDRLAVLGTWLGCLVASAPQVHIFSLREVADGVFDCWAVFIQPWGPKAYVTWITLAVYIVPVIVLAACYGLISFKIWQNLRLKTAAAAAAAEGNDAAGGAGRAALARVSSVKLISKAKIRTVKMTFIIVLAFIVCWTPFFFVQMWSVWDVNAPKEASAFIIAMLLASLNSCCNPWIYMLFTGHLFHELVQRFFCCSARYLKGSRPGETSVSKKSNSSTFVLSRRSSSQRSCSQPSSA
Sequence of Norway rat Vesicular Monoamine Transporter (VMAT2), neurotransmitter transporter, Slc18a2 (gene 25549) (Q01827 whole entry, looked up): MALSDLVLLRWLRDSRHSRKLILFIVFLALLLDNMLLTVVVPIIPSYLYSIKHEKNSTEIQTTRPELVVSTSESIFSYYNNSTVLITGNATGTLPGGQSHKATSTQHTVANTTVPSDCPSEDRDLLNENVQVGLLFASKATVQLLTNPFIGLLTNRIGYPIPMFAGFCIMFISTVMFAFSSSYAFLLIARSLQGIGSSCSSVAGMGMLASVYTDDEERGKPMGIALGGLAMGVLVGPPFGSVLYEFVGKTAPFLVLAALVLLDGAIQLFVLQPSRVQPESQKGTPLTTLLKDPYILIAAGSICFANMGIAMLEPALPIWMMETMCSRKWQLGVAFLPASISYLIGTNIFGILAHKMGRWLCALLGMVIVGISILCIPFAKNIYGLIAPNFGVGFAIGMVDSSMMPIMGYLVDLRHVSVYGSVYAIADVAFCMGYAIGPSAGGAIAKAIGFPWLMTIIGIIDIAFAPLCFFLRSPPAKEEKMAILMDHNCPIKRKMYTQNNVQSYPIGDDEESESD
Sequence of rat Monoamine Oxidase, MAO-B, Central (MAOBC), Maob (gene 25750) (P19643 whole entry, looked up): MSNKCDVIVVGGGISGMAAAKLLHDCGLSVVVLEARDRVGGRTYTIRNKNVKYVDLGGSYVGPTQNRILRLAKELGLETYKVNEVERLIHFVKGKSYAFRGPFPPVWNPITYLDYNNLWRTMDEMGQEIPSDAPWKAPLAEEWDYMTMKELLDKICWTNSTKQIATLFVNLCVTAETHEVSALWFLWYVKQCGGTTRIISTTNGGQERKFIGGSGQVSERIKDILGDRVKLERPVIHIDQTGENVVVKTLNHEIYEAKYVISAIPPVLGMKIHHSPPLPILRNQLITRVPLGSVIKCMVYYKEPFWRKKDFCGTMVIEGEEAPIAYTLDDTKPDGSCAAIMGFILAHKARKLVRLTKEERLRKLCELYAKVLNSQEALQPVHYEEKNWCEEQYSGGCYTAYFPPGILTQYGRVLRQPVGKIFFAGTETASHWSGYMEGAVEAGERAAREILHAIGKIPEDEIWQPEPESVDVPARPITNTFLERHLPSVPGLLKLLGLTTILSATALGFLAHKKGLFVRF
Sequence of bovine Gamma-Aminobutyric Acid Type A Receptor BDZ, alpha 1 site (GABARa1), GABRA1 (gene 780973) (P08219 whole entry, looked up): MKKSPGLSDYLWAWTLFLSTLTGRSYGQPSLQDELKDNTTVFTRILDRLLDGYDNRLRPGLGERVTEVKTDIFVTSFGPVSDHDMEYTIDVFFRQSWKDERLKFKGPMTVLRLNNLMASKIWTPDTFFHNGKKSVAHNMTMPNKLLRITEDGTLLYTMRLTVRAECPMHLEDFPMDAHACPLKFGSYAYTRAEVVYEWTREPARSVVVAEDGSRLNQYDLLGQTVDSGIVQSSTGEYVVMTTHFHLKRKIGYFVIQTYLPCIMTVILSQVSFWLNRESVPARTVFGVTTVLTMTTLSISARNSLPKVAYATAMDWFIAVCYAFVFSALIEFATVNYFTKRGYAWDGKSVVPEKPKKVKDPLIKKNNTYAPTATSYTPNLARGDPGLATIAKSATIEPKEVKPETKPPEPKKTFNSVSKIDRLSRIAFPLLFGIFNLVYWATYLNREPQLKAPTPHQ
Sequence of human Acetylcholinesterase (AChE), ACHE (gene 43) (P22303 whole entry, looked up): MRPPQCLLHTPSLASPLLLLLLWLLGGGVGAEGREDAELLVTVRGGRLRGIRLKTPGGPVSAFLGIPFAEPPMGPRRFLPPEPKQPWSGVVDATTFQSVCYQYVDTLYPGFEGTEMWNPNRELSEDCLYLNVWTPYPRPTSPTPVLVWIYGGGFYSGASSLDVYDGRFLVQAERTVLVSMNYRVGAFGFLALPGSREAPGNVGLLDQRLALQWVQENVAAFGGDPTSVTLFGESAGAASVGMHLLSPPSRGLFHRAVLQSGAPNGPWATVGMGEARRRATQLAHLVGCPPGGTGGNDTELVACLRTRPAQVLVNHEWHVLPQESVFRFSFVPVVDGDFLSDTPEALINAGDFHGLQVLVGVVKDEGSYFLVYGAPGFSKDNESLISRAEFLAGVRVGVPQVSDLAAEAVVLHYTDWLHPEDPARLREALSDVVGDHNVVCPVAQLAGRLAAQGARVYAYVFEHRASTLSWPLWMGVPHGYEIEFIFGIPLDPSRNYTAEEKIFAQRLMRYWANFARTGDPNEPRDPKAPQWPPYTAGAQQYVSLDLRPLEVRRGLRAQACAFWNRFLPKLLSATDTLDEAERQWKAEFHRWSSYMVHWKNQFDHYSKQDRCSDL

Regarding `CCCCOCCOCCOCc1cc2c(cc1CCC)OCO2`, the compound was called inactive in assay [1], in [3] and in assay [4]. The results for the AC50 in assay [2] and in assay [5] were 4.47 µM (active) and 5.69 µM (active), respectively.
Take `CN(C)c1ccc(C(=C2C=CC(=[N+](C)C)C=C2)c2ccc(N(C)C)cc2)cc1`: the call (in [1]; in the assay with Caspase-1 (Homo sapiens)) was inactive. The AC50 in assay [6] is 6.48 µM (active); in assay [7], 18.2 µM (active); in assay [8], 17.1 µM (active); in assay [9], 25 µM (active); in assay [10], 6.82 µM (active); in assay [11], 20.9 µM (active). Moreover, in assay [12], the AC50 is 1.89 µM (active).
Consider `c1ccc2[nH]c(-c3cscn3)nc2c1`, for which the compound was classed as inactive (in assay [1]; in [3]; in the assay with PPP2CA (gene 5515); in assay [10]; in assay [14]). Besides, in [13], the AC50 was 17 µM (active).
With `CO[Si](CCC1CCC2OC2C1)(OC)OC` (stereo not given), the call in assay [1] and in assay [3] was inactive.
Regarding `O=c1c(-c2ccc(O)cc2)coc2cc(O)cc(O)c12`, the outcome in assay [1] is “inactive”; in [2] it was “inactive”; with rat CYP2B1, gene 24300, “inactive”. In addition, in [15], the AC50 was 31.1 µM (active) and 25 µM (active).
As for `CCCOc1sc(C(=O)N2CCC(c3cc(CN)ccc3F)CC2)c(C)c1Br`, the outcome in assay [1] and in assay [6] was inactive. In assay [11], the AC50 was 23.2 µM (active).
Take `CCC(C)N(C)C(=O)c1cc2ccccc2c(-c2ccccc2Cl)n1` (stereo not given): the call in assay [1], in assay [16], in assay [17] and in [18] was inactive. Besides, the AC50 was 10.2 µM (active) in assay [14] and 9.67 µM (active) in assay [12].
